12-LOX inh: ALOX12 (human) lipoxygenase inhibition | purified 12hLO, xylenol orange hydroperoxide absorbance | Potency, µM (top dose mostly 108 µM), hits mostly inhibitors | 1.1% of 580,000 active
Target sequence (P18054 whole entry, looked up): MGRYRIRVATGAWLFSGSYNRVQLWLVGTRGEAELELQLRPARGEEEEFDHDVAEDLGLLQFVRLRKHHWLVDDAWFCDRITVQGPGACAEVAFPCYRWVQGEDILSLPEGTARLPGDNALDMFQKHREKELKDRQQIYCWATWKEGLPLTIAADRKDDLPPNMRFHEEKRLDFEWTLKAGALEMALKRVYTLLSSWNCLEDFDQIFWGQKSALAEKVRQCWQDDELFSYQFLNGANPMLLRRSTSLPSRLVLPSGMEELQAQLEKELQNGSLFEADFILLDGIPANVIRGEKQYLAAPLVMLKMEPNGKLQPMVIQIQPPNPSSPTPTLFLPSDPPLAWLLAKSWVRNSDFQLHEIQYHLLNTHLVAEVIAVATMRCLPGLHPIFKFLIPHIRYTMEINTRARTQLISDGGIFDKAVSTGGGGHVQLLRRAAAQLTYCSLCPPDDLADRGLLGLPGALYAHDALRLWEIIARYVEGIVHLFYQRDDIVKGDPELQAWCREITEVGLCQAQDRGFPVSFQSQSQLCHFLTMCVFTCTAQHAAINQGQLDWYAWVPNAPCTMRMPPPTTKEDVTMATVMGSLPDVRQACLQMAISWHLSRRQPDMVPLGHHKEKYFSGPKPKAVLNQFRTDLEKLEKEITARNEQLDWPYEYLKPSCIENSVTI
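Purified human 12hLO at 150 nM in 25 mM Hepes, 0.01% Triton X-100, pH 7.0, preincubated 15 min at room temperature with compound. Reaction started with 40 uM arachidonic acid, 30 min at room temperature. Hydroperoxide measured by Fe-xylenol orange, 573/405 nm absorbance ratio.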
PINK1 modulator: changes PINK1 expression; AID 624263; PINK1 immunofluorescence, high-content cytometry, 24 h; 0.2% of 410,000 active; Potency, µM (series often up to 76.6 µM), actives largely listed as activators; active = well fitted activation curve with a large enough effect; inconclusive = small, poorly fitted or top-dose-only effect; cell line not stated here; also: nearly all actives have a fitted effect of over 65% in size
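Measures PINK1 amount and localization on or inside mitochondria by immunofluorescence. Stable cells get compounds at 5 concentrations for 24 hours before fixation and staining; CCCP controls included.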
KB-3-1 tox: kills parental KB-3-1 adenocarcinoma cells. 1.4% of 400,000 active. Potency, µM (doses to about 46.1 µM), usual class: cytotoxic. KB-3-1 viability, CellTiter-Glo ATP luminescence, 72 h; also: nearly all actives have a fitted effect of over 60% in size
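Luminescent ATP read-out (CellTiter-Glo) measures survival of drug-naive KB-3-1 cells after 72 h compound exposure at 37 °C. Titration series was screened from lowest to highest concentration, with DMSO vehicle plates as background controls.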
SW480 rerep: induces DNA re-replication in SW480 colon adenocarcinoma cells. SW480 DNA re-replication, Hoechst DNA content imaging, 48 h. Potency, µM (highest dose often 46.1 µM), usual class: activators. 1.8% of 340,000 active. AID 624297; also: nearly all actives have a fitted effect of over 55% in size
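250 cells/well; 23 nL cpd via pin tool; 48 hr, 37 C, 5% CO2; Hoechst 40 min; imager read of total nuclear intensity, ex 405/em 500-530 nm.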
MCF10A rereplic: inducers of DNA re-replication in MCF 10A breast cells | MCF 10A DNA re-replication, Hoechst nuclear intensity, 48 h | Potency, µM (titrated, usually from 46.1 µM), hits mostly activators | AID 624296 | 2.9% of 350,000 active; also: nearly all actives have a fitted effect of over 50% in size
KB-V1 cytotox: kills drug-selected multidrug resistant KB-V1 cells; KB-V1 MDR cells viability, CellTiter-Glo, 72 h; Potency, µM (doses to about 46.1 µM), most hits filed as cytotoxic; 3.4% of 400,000 active; AID 1347076; also: nearly all actives have a fitted effect of over 60% in size
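Following 72 h at 37 degrees C with compound, KB-V1 cell viability was read by CellTiter-Glo luminescence, medium being phenol-red-free DMEM plus 10% FBS; concentration-response parameters came from normalized, curve-fitted qHTS data.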
Hits are given with their value; i = inactive; ? = inconclusive; nt = no result shown; ! = not confirmed by another sample; [ ] = another dose, or the depositor's remark. The list is not random: actives were taken first. Their share in the collection is about 5.8%. Unless noted, calls follow the shape of the dose curve; as a rule, active = well fitted curve in the direction sought with a large enough effect; inconclusive = small, poorly fitted or top-dose-only effect, or another doubt; inactive = no such curve, though single readings can be large; an effect the other way counts as inactive or inconclusive.

SMILES	12-LOX inh	PINK1 modulator	KB-3-1 tox	SW480 rerep	MCF10A rereplic	KB-V1 cytotox
CCCCc1ccc(NC(=S)Nc2ccc(Nc3ccc(OC)cc3)cc2)cc1	35µM	i	?	?	21µM	16µM
CCc1nc2c(OCCOc3ccc(F)cc3)cccn2c1N(C=O)Cc1ccc(OC)cc1	i	i	i	nt	nt	18µM
CCOc1ccccc1NC(=O)Cc1c(C)[nH]n(-c2nc(-c3ccc(Cl)cc3)cs2)c1=O	i	nt	nt	nt	nt	nt
COc1ccc(C(=O)NC(Nc2ccc(C)cc2)C(Cl)(Cl)Cl)cc1 (stereo unspecified)	i	?	?	i	i	14.6µM
CCOC(=O)/C=C1/SCC(=O)N1CC(=O)Nc1cccc(F)c1	i	i	i	i	i	i
CCN(Cc1cccc(F)c1)C(=O)c1cc(-c2ccncc2)nc2ccccc12	i	nt	nt	nt	nt	nt
COc1ccc(-c2nnc(CSc3nnc(-c4ccncc4)n3C3CCCCC3)o2)cc1OC	i	i	i	i	i	13µM
CCCCCCN1C[C@H](O)[C@@H](n2cc(-c3ccc(F)cc3)nn2)C[C@@H]1c1ccc(Cl)cc1	i	15.8µM	18.4µM	nt	nt	?
CC(=O)NC1(C)CCCN(Cc2cccc(-c3cccc(F)c3)c2)C1 (stereo unspecified)	i	nt	nt	nt	nt	nt
Cc1cccc(NC(=S)NNC(=O)c2cc3c(s2)CCC(C)C3)c1C (stereo unspecified)	?	i	i	i	16.4µM	?
C=C(Cl)CN1CCC(CNC(C)=O)CC1	i	nt	nt	nt	nt	nt
N#Cc1ccc(NC(=O)CNc2cc(S(=O)(=O)N3CCCCC3)ccc2N2CCCCC2)cc1	16µM	nt	nt	nt	nt	nt
COc1cc(C(C(=O)NC(C)(C)C)N(Cc2ccccc2)C(=O)c2cnccn2)cc(OC)c1OC (stereo unspecified)	i	i	i	?	?	i
Cc1ccc(C(=O)N[C@H]2CO[C@H]3[C@@H]2OC[C@@H]3Nc2nccc(-c3ccc(-c4ccccc4)cc3)n2)cc1	i	nt	nt	nt	nt	nt
CC(C)N1CCN(CCN2CC3(CCN(C(=O)CCN)CC3)OC2=O)CC1	18µM	nt	nt	nt	nt	nt
CCCCCCCCNc1ccccc1S(=O)(=O)NCc1ccccc1	i	?	i	i	5.17µM	i
CCC(Sc1nc2cc(OC)c(OC)cc2c(=O)n1Cc1ccc(OC)cc1)C(=O)NCCOC (stereo unspecified)	i	i	i	i[1.84 µM]	i	i
Nc1ncnc2c1ncn2C1OC(CO)C(O)C1N (stereo unspecified)	i	i	i	?	?	i
N#CC1=C(N)Oc2cc(N)ccc2C1c1ccccc1F (stereo unspecified)	i	i	?	18µM	18µM	7.3µM
C#CCN1CCC(C(=O)NC2CCN(C(=O)C3CCCCC3)CC2)CC1	i	nt	nt	nt	nt	nt
CCOC(=O)c1c(NC(=O)CSc2nc3ccccc3s2)sc(C(C)=O)c1C	i	i	i	i	i	21µM
COC(=O)CCC(=O)OC1(C)C(=O)C2=CN(c3ccccc3)C(c3ccc(OC)cc3)=CC2=C(Br)C1=O (stereo unspecified)	40µM	i	i	i	i	i
O=C(Nc1cn[nH]c1)C1CCN(c2ccc(Cl)nn2)CC1	i	nt	nt	nt	nt	nt
COc1ccc(/C=C/C(=O)Nc2ccc3c(c2)CCC3)cc1OC	i	i	i	i	i	20.6µM
N#Cc1cccc(OCc2nc3c(n2Cc2ccccc2)C(=O)N(Cc2ccccc2F)CCN3)c1	i	nt	nt	nt	nt	nt
SMILES	12-LOX inh	PINK1 modulator	KB-3-1 tox	SW480 rerep	MCF10A rereplic	KB-V1 cytotox
CCNC(=O)c1cccc(NC(=O)C2CCCC2)c1	i	nt	nt	nt	nt	nt
c1ccc(COc2cccc(CN3CCN(c4ccccn4)CC3)c2)cc1	?	i	i	?	?	18.4µM
Cc1nn(-c2ccccn2)c2c1C(c1ccsc1)C1=C(CCCC1=O)N2 (stereo unspecified)	?	i	?	?	i	3.66µM
COc1ccc(Cn2c(C(=O)O)c(CNCc3cccs3)c3ccc(C)cc32)cc1	?	i	?	nt	nt	i
Cc1nnc2ccc(SCC(=O)Nc3ccc(Cl)cc3Cl)nn12	i	nt	nt	nt	nt	nt
O=C(O)C1=C[C@@H](C2CC2)C[C@@H](OCCCCO)O1	i	i	i	i	i	i
COc1ccc(CC(=O)Nc2ccc(S(=O)(=O)NC(C)C)cc2)cc1	i	i	i	i	i	16.4µM
CC(CCc1ccccc1)NC(=O)N1CCN(S(=O)(=O)c2ccccc2C#N)CC1 (stereo unspecified)	i	nt	nt	nt	nt	nt
CCc1nnc(NC(=O)Cc2coc3cc(C)c(C(C)C)cc23)s1	i	nt	nt	nt	nt	nt
Cc1ccc(-c2nnc(-c3ccccc3)c(N3CCOCC3)n2)cc1	i	i	?	?	?	5.8µM
O=C(OCc1nc2ccc(Cl)cc2n1CCO)c1ccccc1	i	i	i	i	i	i
COc1ccc(CN2CC(Oc3ccc(F)cc3C)C2)cc1	i	nt	nt	nt	nt	nt
Cc1ccc(C(=O)c2ccccc2C(=O)OCC(=O)Nc2ccc(SC(F)F)cc2)cc1	i	i	i	i	?	12µM
O=C(CN(C(=O)c1cc2c(s1)CCC2)C1CCCC1)NCc1cccs1	i	i	i	i	?	i
Cc1ccc(NC(=O)C2CCN(C(=O)C(C)(C)C)CC2)cc1S(=O)(=O)N1CCCCC1	i	nt	nt	nt	nt	nt
CCN(C(=O)c1ccc(NC(C)=O)cc1)c1ccccc1C	i	i	i	i	i	i
O=C(NNC1=C(C(=O)C(F)(F)F)CCC1)c1ccc(Br)cc1	i	i	i	9.2µM	?	i
CN(C)c1ccc(C(=O)N2CCCC(n3cc(-c4nc(C5CC5)no4)nn3)C2)cc1 (stereo unspecified)	i	nt	nt	nt	nt	nt
Cc1cccc(NC(=O)N2CCC3(CC2)SCC(=O)N3Cc2ccco2)c1	i	nt	nt	nt	nt	nt
COc1ccccc1NC(=O)Cn1nnc(C(=O)NCc2cccs2)c1N	i	i	2.1µM!	?	1.2µM	5.8µM
O=C(CSc1nnc(-c2ccncc2)n1-c1ccc(Br)cc1)Nc1ccc(F)cc1	i	nt	nt	nt	nt	nt
CCNC(=S)N/N=C(\C)c1ccc2ccccc2c1OC(F)F	40µM	i	i	?	i	i
CC(C)CCC(=O)NCC(C)N1CCCC1 (stereo unspecified)	i	nt	nt	nt	nt	nt
O=C1C(=O)c2c(ccc3ccccc23)-c2ccccc21	i	i	4.11µM	9.2µM	1.84µM	4.11µM
CC(NCCc1ccc(S(N)(=O)=O)cc1)C(=O)NCCc1ccc(F)cc1 (stereo unspecified)	?	i	i	i	i	i
CCc1nc2sc(C#N)c(N)c2c2c1CCCC2	i	i	i	i	i	i
COc1cc(OC)cc(C(=O)N(C)CCCNC(=O)c2nc3ccccc3c(=O)[nH]2)c1	i	nt	nt	nt	nt	nt
CCOc1ccc(/C=C2\C(=O)c3ccccc3OC2c2ccccc2)cc1 (stereo unspecified)	i	i	?	?	5.17µM	16.4µM
CCOc1ccc(C(=O)NC(C)CCc2ccccc2)cc1 (stereo unspecified)	i	i	i	i	i	i
